Measurements: PubChem BioAssay (NCI)
This is part of a sample that, as a whole, favours compounds with a hit. Of some 79,000 tested, about 15% had one in any assay. Activity calls are given as the source filed them. Cut-off read from the data, not from the text of the source: active = growth inhibition above about 70%; inactive = the rest.

Key:
[1] = NCI Yeast Anticancer Drug Screen. Data for the wt2 strain (AID 169);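 note: 0% = growth of vehicle-treated yeast cultures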; details: S. cerevisiae wt2 strain growth inhibition, stronger effect = higher value
Procedure, shortened: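 Growth of compound-treated yeast is measured and expressed as inhibition relative to vehicle-only controls.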

[2] = NCI Yeast Anticancer Drug Screen. Data for the mlh1 strain (AID 171);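 note: 0% = growth of vehicle-treated control cultures of the same strain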; details: S. cerevisiae mlh1 strain growth inhibition, stronger effect = higher value
Procedure, shortened: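 Test agents were incubated with yeast bearing a defined DNA damage repair or cell cycle control alteration; values are growth inhibition normalised to vehicle-treated cultures.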

[3] = NCI Yeast Anticancer Drug Screen. Data for the sgs1 strain (AID 173);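 note: 0% = growth of vehicle-only control cultures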; details: S. cerevisiae sgs1 mutant, stronger effect = higher value
Procedure, shortened: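 Strain with an altered DNA repair or cell cycle pathway exposed to compound. Growth then measured. Value = inhibition versus vehicle control.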

[4] = NCI Yeast Anticancer Drug Screen. Data for the mlh1 rad18 strain (AID 175); details: S. cerevisiae mlh1 rad18 strain growth inhibition, stronger effect = higher value
Procedure, shortened: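 A repair-deficient yeast strain is exposed to test compound, and growth is scored relative to vehicle-treated controls.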

[5] = NCI Yeast Anticancer Drug Screen. Data for the rad18 strain (AID 177); details: S. cerevisiae rad18 mutant growth inhibition, stronger effect = higher value
Procedure, shortened: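 DNA-repair-defective yeast; compound treatment; growth inhibition scored against vehicle.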

[6] = NCI Yeast Anticancer Drug Screen. Data for the rad52 strain (AID 147);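 note: 0% = growth of vehicle-treated control cultures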; details: S. cerevisiae rad52 mutant growth inhibition, stronger effect = higher value
Procedure, shortened: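 Growth of repair-deficient yeast cells was compared between compound-treated and vehicle-treated cultures to give percent inhibition.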

[7] = NCI Yeast Anticancer Drug Screen. Data for the wt1 strain (AID 149);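 note: 0% = growth of vehicle-treated wt1 cultures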; details: S. cerevisiae wt1 strain (SPY 50644) growth inhibition, stronger effect = higher value
Procedure, shortened: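 Vehicle-normalised growth inhibition; strain wt1; compound exposure.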

[8] = NCI Yeast Anticancer Drug Screen. Data for the rad50EPP+ strain (AID 151);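 note: 0% = growth of vehicle-treated control cultures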; details: S. cerevisiae rad50 mutant strain, stronger effect = higher value
Procedure, shortened: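 Measured: growth inhibition of rad50EPP+ yeast. Reference: vehicle-treated controls. Screen uses strains with defined genetic alterations in DNA damage repair or cell cycle control.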

[9] = NCI Yeast Anticancer Drug Screen. Data for the mgt1 strain (AID 153); details: S. cerevisiae mgt1 mutant growth inhibition, stronger effect = higher value
Procedure, shortened: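 Compounds were applied to mgt1 mutant yeast, and growth was then compared against vehicle-treated control cultures to give percent inhibition.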

[10] = NCI Yeast Anticancer Drug Screen. Data for the rad50 strain (AID 155);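 note: 0% = growth of vehicle-only cultures of the same strain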; details: S. cerevisiae rad50 strain growth inhibition, stronger effect = higher value
Procedure, shortened: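 A DNA repair-deficient yeast mutant serves as the test organism; compound-induced growth inhibition is calculated against vehicle-treated cells.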

[11] = NCI Yeast Anticancer Drug Screen. Data for the mec2-1 strain (AID 157); details: S. cerevisiae mec2-1 strain, stronger effect = higher value
Procedure, shortened: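 Compounds were applied to mec2-1 yeast cells. Their growth was then compared with that of vehicle-treated cultures to give growth inhibition.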

[12] = NCI Yeast Anticancer Drug Screen. Data for the rad14 strain (AID 159);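 note: 0% = growth of vehicle-treated control cultures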; details: S. cerevisiae rad14 strain growth inhibition, stronger effect = higher value
Procedure, shortened: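 Vehicle-treated cultures served as the baseline for growth inhibition of a DNA repair-mutant yeast strain exposed to each compound.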

[13] = NCI Yeast Anticancer Drug Screen. Data for the sgs1 mgt1 strain (AID 161);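 note: 0% = growth of cultures given vehicle only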; details: S. cerevisiae sgs1 mgt1 strain, stronger effect = higher value
Procedure, shortened: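 Growth of a repair-deficient yeast mutant was monitored after compound treatment and expressed as inhibition relative to vehicle-treated cultures.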

[14] = NCI Yeast Anticancer Drug Screen. Data for the CLN2oe strain (AID 163);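 note: 0% = growth of vehicle-only control cultures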; details: S. cerevisiae CLN2oe strain, stronger effect = higher value
Procedure, shortened: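 Cells of an engineered yeast line with disturbed cell-cycle regulation are treated with compound. Inhibition of growth is then calculated relative to the vehicle-treated reference.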

[15] = NCI Yeast Anticancer Drug Screen. Data for the cln2 rad14 strain (AID 165);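 note: 0% = growth equal to vehicle treated cultures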; details: S. cerevisiae cln2 rad14 strain, stronger effect = higher value
Procedure, shortened: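 Strain: cln2 rad14 yeast, altered in cell cycle control and DNA damage repair. Read-out: growth inhibition vs vehicle.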

[16] = NCI Yeast Anticancer Drug Screen. Data for the bub3 strain (AID 167); details: S. cerevisiae bub3 mutant strain, stronger effect = higher value
Procedure, shortened: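 Inhibition values come from growth of compound-treated mutant yeast normalised to vehicle-treated controls.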

[17] = at 5.0 µM (retest, dose inferred, filed as 0.5)
[18] = at 50.0 µM (retest, dose inferred, filed as 5.0)

Measured: growth inhibition

O=C(O)c1cc2c(cc1S(=O)(=O)O)C1C(C3C2C2(Cl)C(Cl)=C(Cl)C3(Cl)C2(Cl)Cl)C2(Cl)C(Cl)=C(Cl)C1(Cl)C2(Cl)Cl (stereo unspecified)
active: [1]; at 33.0 µM 90% | [1]; at 100.0 µM 96% | [2]; at 33.0 µM 95% | [2]; at 100.0 µM 97% | [3]; at 33.0 µM 92% | [3]; at 100.0 µM 96% | [4]; [18] 98% | [4]; at 50.0 µM 96.3% | [5]; at 33.0 µM 82% | [5]; at 100.0 µM 95%
inactive: [1]; at 1.2 µM 1% | [1]; at 3.7 µM 0% | [1]; at 11.0 µM 12% | [2]; at 1.2 µM -2% | [2]; at 3.7 µM -2% | [2]; at 11.0 µM 11% | [3]; at 1.2 µM -4% | [3]; at 3.7 µM -1% | [3]; at 11.0 µM 21% | [4]; [17] 67% | [5]; at 1.2 µM -1% | [5]; at 3.7 µM -1% | [5]; at 11.0 µM -8%

CC(C)OC(=O)NNc1cc(Cl)ccc1Cl
active: [8]; at 33.0 µM 72% | [8]; at 100.0 µM 88% | [9]; at 100.0 µM 88% | [10]; at 100.0 µM 87% | [11]; at 100.0 µM 77% | [12]; at 100.0 µM 99% | [16]; at 50.0 µM 99% | [4]; [18] 89% | [4]; at 50.0 µM 75.2% | [5]; at 100.0 µM 86%
inactive: [6]; at 1.2 µM 0% | [6]; at 3.7 µM 18% | [6]; at 11.0 µM 41% | [6]; at 33.0 µM 38% | [6]; at 100.0 µM 66% | [7]; at 1.2 µM -2% | [7]; at 3.7 µM 5% | [7]; at 11.0 µM 29% | [7]; at 33.0 µM 34% | [7]; at 100.0 µM 31% | [8]; at 1.2 µM 20% | [8]; at 3.7 µM 27% | [8]; at 11.0 µM 60% | [9]; at 1.2 µM -4% | [9]; at 3.7 µM 2% | [9]; at 11.0 µM 19% | [9]; at 33.0 µM 21% | [10]; at 1.2 µM -3% | [10]; at 3.7 µM 22% | [10]; [17] 19% | [10]; at 11.0 µM 41% | [10]; at 33.0 µM 36% | [10]; [18] 44% | [10]; at 50.0 µM 38% | [11]; at 1.2 µM -4% | [11]; at 3.7 µM 8% | [11]; [17] 9% | [11]; at 11.0 µM 34% | [11]; at 33.0 µM 33% | [11]; [18] 20% | [11]; at 50.0 µM 36.4% | [12]; at 1.2 µM -4% | [12]; at 3.7 µM 3% | [12]; at 11.0 µM 20% | [12]; at 33.0 µM 48% | [13]; [17] 17% | [13]; [18] 48% | [13]; at 50.0 µM 44.2% | [14]; at 1.2 µM -1% | [14]; at 3.7 µM 4% | [14]; at 11.0 µM 29% | [14]; at 33.0 µM 50% | [14]; at 100.0 µM 59% | [15]; [17] 4% | [15]; [18] 21% | [15]; at 50.0 µM 26% | [16]; at 1.2 µM 4% | [16]; at 3.7 µM -1% | [16]; [17] 32% | [16]; at 11.0 µM 19% | [16]; at 33.0 µM 39% | [16]; [18] 60% | [16]; at 100.0 µM 47% | [1]; at 1.2 µM 3% | [1]; at 3.7 µM 4% | [1]; at 11.0 µM 23% | [1]; at 33.0 µM 29% | [1]; at 100.0 µM 35% | [2]; at 1.2 µM -1% | [2]; at 3.7 µM 8% | [2]; at 11.0 µM 41% | [2]; at 33.0 µM 50% | [2]; at 100.0 µM 58% | [3]; at 1.2 µM 0% | [3]; at 3.7 µM 10% | [3]; at 11.0 µM 44% | [3]; at 33.0 µM 44% | [3]; at 100.0 µM 54% | [4]; [17] 57% | [5]; at 1.2 µM 2% | [5]; at 3.7 µM 69% | [5]; at 11.0 µM 69% | [5]; at 33.0 µM 62%
